How the values were obtained:
Test in all cases: log2 ratio of Biotin-Ahx-Ub-VS probe labelling (fragment/DMSO); higher = less target engagement (more negative = stronger competition), active = hit call of the paper (q ≤ 0.05, log2 ratio ≤ -1)
Conditions in all cases: compound concentration: 200 uM; treatment time: 3 h
ALG13 = target: T1, ALG13 (UniProt Q9NP73)
T1 sequence (whole entry): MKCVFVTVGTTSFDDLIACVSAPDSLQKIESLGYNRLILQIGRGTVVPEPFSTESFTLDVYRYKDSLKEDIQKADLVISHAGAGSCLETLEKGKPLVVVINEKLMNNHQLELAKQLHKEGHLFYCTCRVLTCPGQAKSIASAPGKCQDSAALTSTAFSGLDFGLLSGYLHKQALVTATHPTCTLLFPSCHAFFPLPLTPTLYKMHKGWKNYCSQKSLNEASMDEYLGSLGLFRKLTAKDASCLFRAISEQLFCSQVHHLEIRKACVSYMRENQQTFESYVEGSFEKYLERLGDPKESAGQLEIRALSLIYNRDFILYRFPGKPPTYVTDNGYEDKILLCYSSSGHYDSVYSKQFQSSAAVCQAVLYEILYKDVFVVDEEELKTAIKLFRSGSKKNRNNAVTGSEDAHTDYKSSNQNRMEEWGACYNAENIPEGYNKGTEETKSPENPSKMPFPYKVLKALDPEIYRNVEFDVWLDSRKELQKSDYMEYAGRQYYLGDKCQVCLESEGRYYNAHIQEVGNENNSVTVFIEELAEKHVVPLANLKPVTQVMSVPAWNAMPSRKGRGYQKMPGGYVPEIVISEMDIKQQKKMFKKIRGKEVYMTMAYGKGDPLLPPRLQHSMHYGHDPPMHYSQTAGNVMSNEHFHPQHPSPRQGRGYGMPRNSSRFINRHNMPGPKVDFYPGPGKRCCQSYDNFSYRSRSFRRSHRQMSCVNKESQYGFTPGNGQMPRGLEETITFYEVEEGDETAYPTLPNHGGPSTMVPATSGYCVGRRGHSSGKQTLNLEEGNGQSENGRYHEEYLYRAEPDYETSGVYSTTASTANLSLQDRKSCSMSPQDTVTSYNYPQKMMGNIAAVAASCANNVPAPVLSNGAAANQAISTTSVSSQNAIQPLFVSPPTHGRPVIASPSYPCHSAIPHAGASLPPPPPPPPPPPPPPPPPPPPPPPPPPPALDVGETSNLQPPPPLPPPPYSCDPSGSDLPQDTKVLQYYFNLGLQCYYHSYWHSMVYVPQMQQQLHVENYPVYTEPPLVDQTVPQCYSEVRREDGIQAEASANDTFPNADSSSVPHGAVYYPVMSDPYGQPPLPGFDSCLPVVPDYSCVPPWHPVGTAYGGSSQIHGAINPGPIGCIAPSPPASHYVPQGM
Summary of the method: (§1)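 Each value is an average log2 ratio of fragment to vehicle, tested by unpaired t-test. The underlying Spectronaut label-free quantities were global-median-normalised, and only proteins with ≥2 unique peptides were included. Triplicate HEK293T lysate samples (495 µg) were exposed to fragment at 200 µM or vehicle for 3 h, then to Biotin-Ahx-Ub-VS at 0.5 µM final for 1 h, before NeutrAvidin enrichment of labelled DUBs, LysC and trypsin digestion, and diaPASEF LC-MS/MS.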

ATXN3 = ATXN3 (UniProt P54252)
Summary of the method: as §1

BAP1 = target: T2, BAP1 (UniProt Q92560)
T2 sequence (whole entry): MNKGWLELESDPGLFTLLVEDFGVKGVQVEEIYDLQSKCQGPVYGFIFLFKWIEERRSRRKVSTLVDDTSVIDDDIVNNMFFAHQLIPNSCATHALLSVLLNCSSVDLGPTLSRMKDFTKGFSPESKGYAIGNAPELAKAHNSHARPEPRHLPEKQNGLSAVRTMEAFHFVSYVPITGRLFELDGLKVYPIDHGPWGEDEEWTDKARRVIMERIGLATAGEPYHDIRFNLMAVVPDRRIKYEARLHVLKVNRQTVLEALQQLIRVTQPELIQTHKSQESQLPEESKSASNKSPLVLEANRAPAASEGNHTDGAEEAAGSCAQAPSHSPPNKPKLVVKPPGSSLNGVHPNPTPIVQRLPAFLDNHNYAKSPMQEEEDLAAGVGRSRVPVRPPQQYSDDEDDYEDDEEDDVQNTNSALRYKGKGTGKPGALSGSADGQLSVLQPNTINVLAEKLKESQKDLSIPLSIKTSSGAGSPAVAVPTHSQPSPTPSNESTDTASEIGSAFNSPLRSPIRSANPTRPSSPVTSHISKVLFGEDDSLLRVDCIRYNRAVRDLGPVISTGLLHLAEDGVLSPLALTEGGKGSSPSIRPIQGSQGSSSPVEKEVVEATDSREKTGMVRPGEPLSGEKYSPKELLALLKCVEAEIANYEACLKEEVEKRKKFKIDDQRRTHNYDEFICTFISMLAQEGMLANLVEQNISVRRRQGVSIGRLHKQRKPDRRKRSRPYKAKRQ
Summary of the method: as §1

EIF3F = EIF3F (UniProt O00303)
Summary of the method: as §1

EIF3H = EIF3H (UniProt O15372)
Summary of the method: as §1

FAM105A = target: T3, FAM105A (UniProt Q9NUU6)
T3 sequence (whole entry): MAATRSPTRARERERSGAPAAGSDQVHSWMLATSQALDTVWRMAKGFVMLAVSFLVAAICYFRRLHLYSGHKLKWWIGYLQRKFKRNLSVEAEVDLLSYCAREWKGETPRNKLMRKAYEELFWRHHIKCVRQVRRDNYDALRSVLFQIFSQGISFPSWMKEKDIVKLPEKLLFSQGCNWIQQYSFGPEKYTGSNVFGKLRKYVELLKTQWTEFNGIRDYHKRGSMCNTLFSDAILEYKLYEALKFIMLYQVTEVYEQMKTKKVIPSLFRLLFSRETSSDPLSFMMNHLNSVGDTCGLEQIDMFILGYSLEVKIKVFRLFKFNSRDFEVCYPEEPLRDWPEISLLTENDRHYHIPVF
Summary of the method: as §1

OTUB1 = OTUB1 (UniProt Q96FW1)
Summary of the method: as §1

OTUD4 = target: T4, OTUD4 (UniProt Q01804)
T4 sequence (whole entry): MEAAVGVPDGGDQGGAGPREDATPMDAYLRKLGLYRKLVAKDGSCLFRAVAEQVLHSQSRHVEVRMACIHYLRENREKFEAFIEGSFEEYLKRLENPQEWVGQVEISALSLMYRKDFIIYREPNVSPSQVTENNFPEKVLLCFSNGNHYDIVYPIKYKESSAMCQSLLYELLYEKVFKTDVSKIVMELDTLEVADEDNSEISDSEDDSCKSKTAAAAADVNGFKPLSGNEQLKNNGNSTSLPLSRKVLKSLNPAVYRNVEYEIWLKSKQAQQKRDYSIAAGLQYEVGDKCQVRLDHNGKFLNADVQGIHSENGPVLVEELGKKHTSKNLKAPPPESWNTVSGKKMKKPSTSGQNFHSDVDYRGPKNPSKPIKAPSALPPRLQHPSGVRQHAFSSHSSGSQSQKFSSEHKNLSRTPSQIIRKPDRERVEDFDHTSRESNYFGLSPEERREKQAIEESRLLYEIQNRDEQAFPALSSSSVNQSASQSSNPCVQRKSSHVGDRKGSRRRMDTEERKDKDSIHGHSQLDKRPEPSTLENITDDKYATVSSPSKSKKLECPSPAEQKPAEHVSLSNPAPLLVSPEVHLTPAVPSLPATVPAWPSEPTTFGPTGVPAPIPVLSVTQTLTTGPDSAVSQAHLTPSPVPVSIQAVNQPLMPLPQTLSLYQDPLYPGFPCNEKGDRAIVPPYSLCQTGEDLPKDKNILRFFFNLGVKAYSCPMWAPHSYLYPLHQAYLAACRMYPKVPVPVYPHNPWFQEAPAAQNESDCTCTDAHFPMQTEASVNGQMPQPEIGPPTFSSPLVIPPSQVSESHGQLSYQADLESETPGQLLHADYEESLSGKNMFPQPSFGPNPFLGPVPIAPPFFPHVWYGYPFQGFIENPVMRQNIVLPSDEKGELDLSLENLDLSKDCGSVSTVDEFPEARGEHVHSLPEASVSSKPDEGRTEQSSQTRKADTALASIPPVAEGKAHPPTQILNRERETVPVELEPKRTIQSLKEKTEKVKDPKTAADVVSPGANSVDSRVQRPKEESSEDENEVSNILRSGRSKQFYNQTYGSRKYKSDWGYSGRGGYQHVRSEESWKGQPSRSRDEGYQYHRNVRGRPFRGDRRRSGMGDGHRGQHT
Summary of the method: as §1

OTUD5 = target: T5, OTUD5 (UniProt Q96G74)
T5 sequence (whole entry): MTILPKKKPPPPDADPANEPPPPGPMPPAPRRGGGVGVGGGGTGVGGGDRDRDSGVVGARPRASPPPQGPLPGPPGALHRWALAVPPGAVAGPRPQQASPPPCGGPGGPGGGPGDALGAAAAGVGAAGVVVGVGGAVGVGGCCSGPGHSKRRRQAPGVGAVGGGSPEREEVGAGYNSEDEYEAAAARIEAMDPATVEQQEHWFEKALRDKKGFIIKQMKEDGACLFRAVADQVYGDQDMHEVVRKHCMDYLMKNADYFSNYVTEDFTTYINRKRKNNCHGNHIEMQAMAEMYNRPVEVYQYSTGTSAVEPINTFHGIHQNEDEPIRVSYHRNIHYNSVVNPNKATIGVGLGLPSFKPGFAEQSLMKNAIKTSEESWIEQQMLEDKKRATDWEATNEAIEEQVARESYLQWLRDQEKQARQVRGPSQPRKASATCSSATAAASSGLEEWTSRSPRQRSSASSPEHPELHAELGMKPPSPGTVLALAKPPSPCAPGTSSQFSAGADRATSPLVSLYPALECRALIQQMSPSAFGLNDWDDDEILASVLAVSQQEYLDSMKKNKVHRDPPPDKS
Summary of the method: as §1

Measured: log2 ratio of Biotin-Ahx-Ub-VS probe labelling

Sequence of EIF3H (O15372 whole entry): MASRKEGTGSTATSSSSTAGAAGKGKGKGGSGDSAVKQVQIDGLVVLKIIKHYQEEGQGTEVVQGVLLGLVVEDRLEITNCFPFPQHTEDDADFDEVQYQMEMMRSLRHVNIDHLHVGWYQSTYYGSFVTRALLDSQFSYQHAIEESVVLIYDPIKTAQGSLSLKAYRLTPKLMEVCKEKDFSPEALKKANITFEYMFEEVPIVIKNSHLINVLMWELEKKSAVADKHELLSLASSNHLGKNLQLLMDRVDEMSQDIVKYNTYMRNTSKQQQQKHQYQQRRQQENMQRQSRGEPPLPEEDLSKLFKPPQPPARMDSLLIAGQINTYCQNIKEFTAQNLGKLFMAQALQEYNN
Sequence of ATXN3 (P54252 whole entry): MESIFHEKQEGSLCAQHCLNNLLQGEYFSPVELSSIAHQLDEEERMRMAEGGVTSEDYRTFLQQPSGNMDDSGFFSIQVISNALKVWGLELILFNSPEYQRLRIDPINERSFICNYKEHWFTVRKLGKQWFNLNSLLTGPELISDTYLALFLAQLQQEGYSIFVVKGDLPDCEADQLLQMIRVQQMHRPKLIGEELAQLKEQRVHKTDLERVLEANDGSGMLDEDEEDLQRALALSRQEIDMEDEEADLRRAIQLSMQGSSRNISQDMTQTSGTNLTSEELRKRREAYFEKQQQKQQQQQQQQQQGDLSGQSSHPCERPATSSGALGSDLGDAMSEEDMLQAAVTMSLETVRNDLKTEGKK
Sequence of OTUB1 (Q96FW1 whole entry): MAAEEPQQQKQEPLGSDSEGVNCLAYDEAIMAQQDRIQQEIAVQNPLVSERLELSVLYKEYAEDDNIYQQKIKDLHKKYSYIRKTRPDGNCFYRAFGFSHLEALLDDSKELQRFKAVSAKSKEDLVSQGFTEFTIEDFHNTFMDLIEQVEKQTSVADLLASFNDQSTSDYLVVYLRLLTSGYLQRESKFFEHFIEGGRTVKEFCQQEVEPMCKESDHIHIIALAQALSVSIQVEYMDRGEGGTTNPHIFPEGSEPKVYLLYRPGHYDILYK
Sequence of EIF3F (O00303 whole entry): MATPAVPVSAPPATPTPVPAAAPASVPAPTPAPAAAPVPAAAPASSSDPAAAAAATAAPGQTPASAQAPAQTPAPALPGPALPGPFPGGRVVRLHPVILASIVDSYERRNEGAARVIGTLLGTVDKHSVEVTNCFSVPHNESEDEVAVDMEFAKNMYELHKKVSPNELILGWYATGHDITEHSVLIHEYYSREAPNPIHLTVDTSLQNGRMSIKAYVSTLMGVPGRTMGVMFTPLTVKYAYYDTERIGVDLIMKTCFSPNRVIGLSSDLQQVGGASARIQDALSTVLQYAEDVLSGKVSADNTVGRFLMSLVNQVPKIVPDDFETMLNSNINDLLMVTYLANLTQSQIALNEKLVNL

O=C(CCl)Nc1cccc2ncccc12
active: BAP1 -3.71
inactive: ALG13 -0.13 | ATXN3 0.14 | EIF3F 0.254 | EIF3H -0.273 | FAM105A -0.205 | OTUB1 0.156 | OTUD4 -0.176 | OTUD5 -0.516

Source: the supplement of paper PMC11732987, “Enantioselective OTUD7B fragment discovery through chemoproteomics screening and high-throughput optimisation” (Communications Chemistry, 2025)
